In general, AC50 refers to the concentration at which the activity in the assay is half-maximal.

What all share (details): mRNA level, 48 h; actives raise or lower the signal
Read-out in experiment [1]: Potassium channel subfamily K member 1 (KCNK1), KCNK1 (gene 3775)
Nature of the experiment: LTEA_HepaRG_KCNK1: Life Technologies and Expression Analysis (LTEA) Assay for Potassium channel subfamily K member 1 (KCNK1) using HepaRG (AID 2283511). In a few lines: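 Gain or loss of KCNK1 mRNA is the read-out, quantified by qRT-PCR against three housekeeping genes after 48 h chemical treatment of human HepaRG liver cells. Concentrations ran from 100 uM downward in half-log steps, vehicle 0.5% DMSO.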

Read-out in experiment [2]: Keratin 19 (KRT19), KRT19 (gene 3880)
Nature of the experiment: LTEA_HepaRG_KRT19: Life Technologies and Expression Analysis (LTEA) Assay for Keratin 19 (KRT19) using HepaRG (AID 2283512). In outline:
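KRT19 transcript levels, measured by Fluidigm qRT-PCR against three housekeeping genes, are fitted for gain or loss of signal relative to DMSO. Human HepaRG cells receive test chemicals (top 100 uM, half-log steps, 0.5% DMSO) for 48 hours.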

Read-out in experiment [3]: JUN Transcription Factor, JUN (gene 3725)
Nature of the experiment: LTEA_HepaRG_JUN: Life Technologies and Expression Analysis (LTEA) Assay for JUN Transcription Factor using HepaRG (AID 2283513). In a few lines: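 Cells plated 48 h, medium switched to serum-free induction medium, then dosed 48 h (100 uM top, half-log dilutions, 0.5% DMSO). RNA isolated; JUN measured by qRT-PCR against three housekeeping genes; gain or loss fitted relative to DMSO.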

Read-out in experiment [4]: Lipase C (LIPC), LIPC (gene 3990)
Nature of the experiment: LTEA_HepaRG_LIPC: Life Technologies and Expression Analysis (LTEA) Assay for Lipase C (LIPC) using HepaRG (AID 2283514). In a few lines: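 Read-out is LIPC transcript level by TaqMan qRT-PCR, normalized to three housekeeping genes, after 48 h chemical treatment of human HepaRG liver cells. Curves span eight concentrations topping at 100 uM; activity in either direction scored relative to 0.5% DMSO.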

Read-out in experiment [5]: Lipoprotein lipase (LPL), LPL (gene 4023)
Nature of the experiment: LTEA_HepaRG_LPL: Life Technologies and Expression Analysis (LTEA) Assay for Lipoprotein lipase (LPL) using HepaRG (AID 2283515). In outline:
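Read-out is LPL transcript level by qRT-PCR, normalized to three housekeeping genes and fitted bidirectionally against the DMSO control. Human HepaRG cells received chemicals for 48 h at up to 100 uM.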

Read-out in experiment [6]: MicroRNA 122 (MIR122), gene 406906
Nature of the experiment: LTEA_HepaRG_MIR122: Life Technologies and Expression Analysis (LTEA) Assay for MicroRNA 122 (MIR122) using HepaRG (AID 2283516). Also: the transcript read is the microRNA miR-122. In outline:
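HepaRG plated 48 h, switched to serum-free induction medium, then treated in duplicate for 48 h (100 uM top, half-log steps, 0.5% DMSO vehicle). RNA isolated, qRT-PCR performed, concentration-response fitted both directions relative to DMSO.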

Read-out in experiment [7]: matrix metalloproteinase-10 (MMP10), MMP10 (gene 4319)
Nature of the experiment: LTEA_HepaRG_MMP10: Life Technologies and Expression Analysis (LTEA) Assay for matrix metalloproteinase-10 (MMP10) using HepaRG (AID 2283517). In a few lines: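 Gain or loss of MMP10 mRNA is fitted relative to the 0.5% DMSO vehicle. The human hepatic line HepaRG receives a 48-hour serum-free exposure, in duplicate, with a maximum concentration of 100 uM.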

Read-out in experiment [8]: matrix metalloproteinase-3 (MMP3), MMP3 (gene 4314)
Nature of the experiment: LTEA_HepaRG_MMP3: Life Technologies and Expression Analysis (LTEA) Assay for matrix metalloproteinase-3 (MMP3) using HepaRG (AID 2283519). In a few lines: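 HepaRG, human; 48 h dosing, 8 conc. (max 100 uM, half-log), duplicate, 0.5% DMSO. Readout: MMP3 transcript by Fluidigm TaqMan qRT-PCR, ACTB/GAPDH/POLR2A-normalised. Gain or loss fitted vs DMSO.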

Read-out in experiment [9]: Paternally Expressed 10 (PEG10), PEG10 (gene 23089)
Nature of the experiment: LTEA_HepaRG_PEG10: Life Technologies and Expression Analysis (LTEA) Assay for Paternally Expressed 10 (PEG10) using HepaRG (AID 2283520). In outline:
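HepaRG, 48 h post-plating → serum-free induction medium → 48 h chemical exposure (duplicate, 8-pt, max 100 uM, half-log, 0.5% DMSO) → lysis in RLT → TaqMan qRT-PCR for PEG10, ACTB/GAPDH/POLR2A normalisation.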

Read-out in experiment [10]: Nuclear factor NF-kappa-B p105 subunit (Homo sapiens) (UniProt P19838)
Nature of the experiment: LTEA_HepaRG_NFKB1: Life Technologies and Expression Analysis (LTEA) Assay for Nuclear Factor Kappa B Subunit 1 (NFKB1) using HepaRG (AID 2283521). In a few lines: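 Differentiated human HepaRG cells were exposed for 48 h in serum-free induction medium to eight concentrations (top 100 uM, half-log steps, 0.5% DMSO), in duplicate. NFKB1 mRNA was measured by TaqMan qRT-PCR, normalized to ACTB/GAPDH/POLR2A, and fitted bidirectionally against DMSO.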

Read-out in experiment [11]: Protein phosphatase 2A (PPP2R4), PTPA (gene 5524)
Nature of the experiment: LTEA_HepaRG_PPP2R4: Life Technologies and Expression Analysis (LTEA) Assay for Protein phosphatase 2A (PPP2R4) using HepaRG (AID 2283522). In outline: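 Readout is PPP2R4 transcript level by microfluidic qRT-PCR after 48 h chemical treatment of human HepaRG liver cells. Concentrations spanned 100 uM downward in half-log steps; gain or loss of signal was fitted relative to DMSO.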

Read-out in experiment [12]: Phosphatase and tensin (PTEN), PTEN (gene 5728)
Nature of the experiment: LTEA_HepaRG_PTEN: Life Technologies and Expression Analysis (LTEA) Assay for Phosphatase and tensin (PTEN) using HepaRG (AID 2283523). In a few lines:
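Read-out is PTEN transcript level by multiplexed TaqMan qRT-PCR after 48 h chemical treatment of human HepaRG cultures in serum-free induction medium. Concentrations spanned 100 uM downward in half-log steps, 0.5% DMSO throughout; activity fitted in both directions against vehicle.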

Read-out in experiment [13]: Pyruvate Dehydrogenase Kinase 4 (PDK4), PDK4 (gene 5166)
Nature of the experiment: LTEA_HepaRG_PDK4: Life Technologies and Expression Analysis (LTEA) Assay for Pyruvate Dehydrogenase Kinase 4 (PDK4) using HepaRG (AID 2283525). In a few lines:
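In this multiplexed human HepaRG expression assay, cells are treated 48 h with test chemicals across an eight-point range starting at 100 uM. PDK4 mRNA changes, normalized to ACTB/GAPDH/POLR2A, are fitted in both directions relative to vehicle.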

Read-out in experiment [14]: NAD(P)H dehydrogenase [quinone] 1 (NQO1), NQO1 (gene 1728)
Nature of the experiment: LTEA_HepaRG_NQO1: Life Technologies and Expression Analysis (LTEA) Assay for NAD(P)H dehydrogenase [quinone] 1 (NQO1) using HepaRG (AID 2283526). In outline: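 HepaRG, 48 h post-plating → serum-free induction medium → test chemical 48 h (duplicate, 100 uM top, half-log x8, 0.5% DMSO) → RNA isolation → qRT-PCR, ACTB/GAPDH/POLR2A normalization; bidirectional curve fit vs DMSO baseline.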

Read-out in experiment [15]: Nuclear factor erythroid 2-related factor 2 (Homo sapiens) (UniProt Q16236)
Nature of the experiment: LTEA_HepaRG_NFE2L2: Life Technologies and Expression Analysis (LTEA) Assay for Nuclear factor erythroid 2-related factor 2 (NFE2L2) Transcription Factor using HepaRG (AID 2283527).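 As to outcome: TaqMan qRT-PCR transcript level normalised to ACTB GAPDH and POLR2A housekeeping genes.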 In a few lines: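 Transcript level of NFE2L2 is the read-out, measured by microfluidic TaqMan qRT-PCR and normalized to three housekeeping genes. Human HepaRG cultures received test chemical for 48 h at up to 100 uM in half-log steps. Gain or loss of signal is fitted relative to 0.5% DMSO.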

Read-out in experiment [16]: succinate dehydrogenase complex iron sulfur subunit B (SDHB), SDHB (gene 6390)
Nature of the experiment: LTEA_HepaRG_SDHB: Life Technologies and Expression Analysis (LTEA) Assay for succinate dehydrogenase complex iron sulfur subunit B (SDHB) using HepaRG (AID 2283528). In a few lines: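 HepaRG, 48 h exposure, 8-pt half-log series from 100 uM in 0.5% DMSO, duplicates. Readout: SDHB mRNA by Fluidigm qRT-PCR vs housekeeping genes; bidirectional fit relative to DMSO.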

Read-out in experiment [17]: Signal transducer and activator of transcription 3 (Homo sapiens) (UniProt P40763)
Nature of the experiment: LTEA_HepaRG_STAT3: Life Technologies and Expression Analysis (LTEA) Assay for Signal transducer and activator of transcription (STAT3) using HepaRG (AID 2283529). In a few lines:
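Read-out is STAT3 mRNA level by qRT-PCR, normalized to three housekeeping genes, in human HepaRG liver cells treated for 48 h. Concentrations ran from 100 uM downward in half-log steps; curves were fitted for gain or loss relative to 0.5% DMSO.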

Read-out in experiment [18]: solute carrier (SLC22A1), SLC22A1 (gene 6580)
Nature of the experiment: LTEA_HepaRG_SLC22A1: Life Technologies and Expression Analysis (LTEA) Assay for solute carrier (SLC22A1) using HepaRG (AID 2283524). In outline: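 HepaRG (human liver line), 48 h dosing in serum-free induction medium; 8 conc., half-log down from 100 uM, 0.5% DMSO vehicle, duplicates. Endpoint: SLC22A1 mRNA, qRT-PCR, housekeeping-normalized; gain/loss fit vs DMSO.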

Read-out in experiment [19]: MYC, MYC (gene 4609)
Nature of the experiment: LTEA_HepaRG_MYC: Life Technologies and Expression Analysis (LTEA) Assay for MYC using HepaRG (AID 2283518). In a few lines: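 HepaRG, ~100,000 cells/well, collagen I; 48 h plating; serum-free induction medium; 48 h dosing, duplicate, 100 uM top, half-log, 0.5% DMSO; total RNA → qRT-PCR MYC; gain/loss fit vs DMSO.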

Active and inactive are the calls of the source. The calls were made as follows: active = hit-call score of the fitted dose curve at least 0.9, where 1 is the maximum; inactive = score below 0.9.

Nuclear factor erythroid 2-related factor 2 (Homo sapiens), sequence (Q16236 whole entry, looked up): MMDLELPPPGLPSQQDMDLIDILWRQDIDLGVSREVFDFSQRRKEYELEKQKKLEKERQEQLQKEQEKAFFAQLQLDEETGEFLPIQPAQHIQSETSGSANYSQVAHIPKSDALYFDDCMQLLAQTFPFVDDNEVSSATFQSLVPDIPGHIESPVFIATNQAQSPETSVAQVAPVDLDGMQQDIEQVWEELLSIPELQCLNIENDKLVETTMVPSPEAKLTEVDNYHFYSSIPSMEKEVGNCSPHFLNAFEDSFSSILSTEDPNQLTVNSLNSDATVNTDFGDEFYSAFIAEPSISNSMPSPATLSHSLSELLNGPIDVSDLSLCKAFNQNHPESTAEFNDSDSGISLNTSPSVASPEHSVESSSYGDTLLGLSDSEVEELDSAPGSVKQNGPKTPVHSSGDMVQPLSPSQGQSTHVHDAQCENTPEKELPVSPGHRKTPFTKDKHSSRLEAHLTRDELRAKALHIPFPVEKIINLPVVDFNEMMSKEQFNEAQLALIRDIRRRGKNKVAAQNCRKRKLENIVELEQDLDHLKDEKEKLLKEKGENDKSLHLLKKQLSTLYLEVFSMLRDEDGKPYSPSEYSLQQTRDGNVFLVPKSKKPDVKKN
Signal transducer and activator of transcription 3 (Homo sapiens), sequence (P40763 whole entry, looked up): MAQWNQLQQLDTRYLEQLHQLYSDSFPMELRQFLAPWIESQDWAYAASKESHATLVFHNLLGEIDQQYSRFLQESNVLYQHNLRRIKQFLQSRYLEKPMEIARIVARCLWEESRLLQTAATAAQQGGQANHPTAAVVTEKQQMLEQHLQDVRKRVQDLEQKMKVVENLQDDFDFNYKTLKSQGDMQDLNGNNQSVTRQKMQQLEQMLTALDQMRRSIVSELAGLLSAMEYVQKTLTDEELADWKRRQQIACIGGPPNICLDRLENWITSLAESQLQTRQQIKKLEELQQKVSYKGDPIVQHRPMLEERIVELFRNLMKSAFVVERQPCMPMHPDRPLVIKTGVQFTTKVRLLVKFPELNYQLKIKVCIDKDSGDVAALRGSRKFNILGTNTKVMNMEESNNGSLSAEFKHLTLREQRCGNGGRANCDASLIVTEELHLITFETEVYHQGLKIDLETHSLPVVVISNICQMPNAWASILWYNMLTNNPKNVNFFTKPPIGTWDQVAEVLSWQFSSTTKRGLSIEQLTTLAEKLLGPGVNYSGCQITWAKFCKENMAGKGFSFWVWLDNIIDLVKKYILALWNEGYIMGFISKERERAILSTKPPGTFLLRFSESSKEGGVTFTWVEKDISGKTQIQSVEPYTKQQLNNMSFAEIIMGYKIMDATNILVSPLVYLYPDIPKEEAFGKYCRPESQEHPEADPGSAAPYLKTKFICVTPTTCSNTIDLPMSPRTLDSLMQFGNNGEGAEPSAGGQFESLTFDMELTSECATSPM
Nuclear factor NF-kappa-B p105 subunit (Homo sapiens), sequence (P19838 whole entry, looked up): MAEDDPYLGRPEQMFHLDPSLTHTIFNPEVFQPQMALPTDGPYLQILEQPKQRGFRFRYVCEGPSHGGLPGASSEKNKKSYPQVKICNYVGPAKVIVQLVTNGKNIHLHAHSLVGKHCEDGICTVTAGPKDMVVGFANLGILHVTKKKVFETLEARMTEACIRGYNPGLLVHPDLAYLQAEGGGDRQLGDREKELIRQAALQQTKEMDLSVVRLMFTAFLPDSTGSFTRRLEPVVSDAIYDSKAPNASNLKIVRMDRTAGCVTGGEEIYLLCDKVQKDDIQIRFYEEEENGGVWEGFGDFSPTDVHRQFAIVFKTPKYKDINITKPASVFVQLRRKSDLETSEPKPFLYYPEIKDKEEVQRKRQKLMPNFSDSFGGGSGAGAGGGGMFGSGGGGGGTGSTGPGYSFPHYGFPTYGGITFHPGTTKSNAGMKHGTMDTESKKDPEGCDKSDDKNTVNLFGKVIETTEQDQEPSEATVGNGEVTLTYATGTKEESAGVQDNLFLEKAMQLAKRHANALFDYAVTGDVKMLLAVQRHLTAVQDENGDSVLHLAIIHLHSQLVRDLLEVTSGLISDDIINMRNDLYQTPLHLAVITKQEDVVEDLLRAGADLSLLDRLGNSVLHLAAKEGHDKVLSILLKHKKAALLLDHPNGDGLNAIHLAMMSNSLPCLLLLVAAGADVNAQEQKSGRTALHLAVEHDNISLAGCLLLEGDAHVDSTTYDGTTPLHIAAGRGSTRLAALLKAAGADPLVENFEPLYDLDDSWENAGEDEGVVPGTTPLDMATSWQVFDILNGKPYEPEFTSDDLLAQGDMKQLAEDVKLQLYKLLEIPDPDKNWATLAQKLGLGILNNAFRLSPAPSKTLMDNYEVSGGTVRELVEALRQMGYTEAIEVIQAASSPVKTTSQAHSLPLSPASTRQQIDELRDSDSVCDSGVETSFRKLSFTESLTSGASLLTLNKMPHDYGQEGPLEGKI

For `O=C(O)c1c(Cl)ccc2cc(Cl)cnc12`, the compound was called inactive in experiment [1], in experiment [2], in experiment [3], in experiment [4], in [5] and in experiment [6]. Further, the compound was called inactive in experiment [7], in experiment [8], in experiment [9], in [10], in experiment [11] and in experiment [12]. The outcome in experiment [13], in experiment [14], in experiment [15], in experiment [16] and in [17] was inactive.

On to `CCOC(=O)C(C)OC(=O)c1cc(Oc2ccc(C(F)(F)F)cc2Cl)ccc1[N+](=O)[O-]` (stereo unspecified), for which the outcome in experiment [1], in experiment [3], in experiment [4], in [5], in [6] and in experiment [7] was inactive. In addition, the compound was classed as inactive in experiment [10], in [11], in experiment [12], in experiment [18], in experiment [14] and in experiment [15]. The result in experiment [16] and in experiment [17] was inactive. Also, the AC50 was 13.3 µM (active) in experiment [2], 9.92 µM (active) in [9] and 14.3 µM (active) in [13].

Consider `O=c1n(Cl)c(=O)n(Cl)c(=O)n1Cl`, for which the call in experiment [1], in experiment [2], in [3], in experiment [4], in experiment [5] and in experiment [6] was inactive. For the same compound, the result in [7], in experiment [8], in experiment [9], in experiment [10], in experiment [11] and in experiment [12] was inactive. Also, the outcome in experiment [18], in [13], in [14], in experiment [15], in experiment [16] and in [17] was inactive.

Take `OC(c1ccc(Cl)cc1)(c1ccc(Cl)cc1)C(Cl)(Cl)Cl`: the AC50 is 50 µM (active) in experiment [1]; 50 µM (active) in experiment [2]; 77.7 µM (active) in experiment [4]; 64.9 µM (active) in [6]; 67.2 µM (active) in experiment [7]; 73.7 µM (active) in experiment [19]. The AC50 in experiment [8] was 50 µM (active); in experiment [12], 78.4 µM (active); in experiment [18] it was 81.9 µM (active); in experiment [13], 80.5 µM (active); in experiment [14], 93 µM (active); in [15] it was 71 µM (active). Moreover, the outcome in experiment [3], in [5], in experiment [9], in experiment [10], in experiment [11] and in experiment [16] was inactive. Further, the compound was classed as inactive in experiment [17].

(Values after PubChem BioAssay (EPA / NIEHS).)
